# Experiments:
# Assay in all cases: DAPPL (digital affinity profiling via proximity ligation, sequencing); 10 mM Tris-HCl pH 7.5, 50 mM NaCl, 1 mM DTT, 4% glycerol, room temperature, 30 min; GST-TFs on glutathione beads, 16-mer random dsDNA library, 0.1% formaldehyde crosslink after washing; high values mean tight binding
# [1] = target: T1, FLI1 (Homo sapiens, UniProt Q01543 1-452); conditions: protein: recombinant; tags: N-terminal GST; dsDNA, one strand shown
# T1 sequence: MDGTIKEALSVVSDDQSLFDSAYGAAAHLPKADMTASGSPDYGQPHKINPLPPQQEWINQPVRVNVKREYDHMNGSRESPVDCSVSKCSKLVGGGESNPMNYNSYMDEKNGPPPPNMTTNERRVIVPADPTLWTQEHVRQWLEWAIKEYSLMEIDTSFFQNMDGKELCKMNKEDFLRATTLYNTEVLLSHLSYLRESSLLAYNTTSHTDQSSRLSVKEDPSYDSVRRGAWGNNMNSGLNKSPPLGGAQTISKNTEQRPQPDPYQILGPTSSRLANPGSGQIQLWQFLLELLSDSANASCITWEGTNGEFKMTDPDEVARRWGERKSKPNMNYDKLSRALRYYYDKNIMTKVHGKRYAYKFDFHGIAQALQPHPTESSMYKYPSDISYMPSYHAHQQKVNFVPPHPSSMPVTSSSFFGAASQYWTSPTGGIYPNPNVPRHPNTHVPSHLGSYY
# Method in brief: (§1)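 Sequencing on an Illumina NextSeq500 followed washing, crosslinking with 0.1% formaldehyde, proximity ligation (BsaI/T4 ligase, 1 h, 37 °C) and PCR amplification of pools that had been incubated for 30 min at room temperature with 200 nmole of a random double-stranded 16-mer DNA library in Tris/NaCl/DTT/glycerol buffer. Each pool held DNA-barcoded human transcription factors, expressed in yeast as GST fusions and captured on glutathione beads, plus a tag-only sample. Binding signal is a hexamer's read frequency for a factor divided by its frequency in the tag-only sample.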
# [2] = target: T2, ELK1 (Homo sapiens, UniProt P19419 1-428); conditions: protein: recombinant; tags: N-terminal GST; dsDNA, one strand shown
# T2 sequence: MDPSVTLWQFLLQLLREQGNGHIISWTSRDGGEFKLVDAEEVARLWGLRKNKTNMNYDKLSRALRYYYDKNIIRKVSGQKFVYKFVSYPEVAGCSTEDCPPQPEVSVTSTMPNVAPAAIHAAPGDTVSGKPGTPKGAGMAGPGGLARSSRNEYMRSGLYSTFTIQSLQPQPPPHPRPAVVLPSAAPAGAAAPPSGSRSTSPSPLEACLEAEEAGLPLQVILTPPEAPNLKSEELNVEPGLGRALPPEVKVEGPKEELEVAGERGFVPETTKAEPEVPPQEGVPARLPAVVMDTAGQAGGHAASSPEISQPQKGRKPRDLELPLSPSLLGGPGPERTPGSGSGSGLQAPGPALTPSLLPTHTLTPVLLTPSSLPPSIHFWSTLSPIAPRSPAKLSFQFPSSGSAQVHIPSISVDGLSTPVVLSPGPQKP
# Method in brief: as §1
# [3] = target: T3, GABPA (Homo sapiens, UniProt Q06546 1-454); conditions: protein: recombinant; tags: N-terminal GST; dsDNA, one strand shown
# T3 sequence: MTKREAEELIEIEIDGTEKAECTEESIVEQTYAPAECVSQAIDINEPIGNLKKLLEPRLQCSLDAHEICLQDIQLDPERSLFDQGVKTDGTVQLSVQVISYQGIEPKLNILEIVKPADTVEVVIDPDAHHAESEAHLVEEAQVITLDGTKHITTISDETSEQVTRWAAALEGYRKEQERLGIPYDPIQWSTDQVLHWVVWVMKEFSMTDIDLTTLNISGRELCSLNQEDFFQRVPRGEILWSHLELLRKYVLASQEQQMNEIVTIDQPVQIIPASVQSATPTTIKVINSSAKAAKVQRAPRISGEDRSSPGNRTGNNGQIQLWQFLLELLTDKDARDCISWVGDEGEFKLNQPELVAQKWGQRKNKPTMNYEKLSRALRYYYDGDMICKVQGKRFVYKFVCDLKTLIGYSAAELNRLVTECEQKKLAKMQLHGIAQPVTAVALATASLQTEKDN
# Method in brief: as §1
# [4] = target: T4, ERG (Homo sapiens, UniProt P11308 1-479); conditions: protein: recombinant; tags: N-terminal GST; dsDNA, one strand shown
# T4 sequence: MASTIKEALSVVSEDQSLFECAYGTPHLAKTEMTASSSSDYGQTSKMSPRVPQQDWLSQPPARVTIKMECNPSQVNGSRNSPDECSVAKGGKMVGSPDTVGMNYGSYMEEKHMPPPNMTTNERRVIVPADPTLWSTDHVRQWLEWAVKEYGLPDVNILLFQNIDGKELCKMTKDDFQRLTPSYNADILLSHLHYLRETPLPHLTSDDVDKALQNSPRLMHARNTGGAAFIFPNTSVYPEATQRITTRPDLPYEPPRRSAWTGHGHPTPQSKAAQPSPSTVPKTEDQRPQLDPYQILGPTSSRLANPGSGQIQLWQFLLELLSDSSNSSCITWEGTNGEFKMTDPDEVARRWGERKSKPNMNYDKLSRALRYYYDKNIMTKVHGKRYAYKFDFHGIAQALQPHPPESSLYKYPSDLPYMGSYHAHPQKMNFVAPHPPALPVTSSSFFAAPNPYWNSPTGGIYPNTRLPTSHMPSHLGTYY
# Method in brief: as §1
# [5] = target: ELF1 (Homo sapiens, UniProt P32519 1-619); conditions: protein: recombinant; tags: N-terminal GST; dsDNA, one strand shown
# Sequence of ELF1 (P32519 whole entry): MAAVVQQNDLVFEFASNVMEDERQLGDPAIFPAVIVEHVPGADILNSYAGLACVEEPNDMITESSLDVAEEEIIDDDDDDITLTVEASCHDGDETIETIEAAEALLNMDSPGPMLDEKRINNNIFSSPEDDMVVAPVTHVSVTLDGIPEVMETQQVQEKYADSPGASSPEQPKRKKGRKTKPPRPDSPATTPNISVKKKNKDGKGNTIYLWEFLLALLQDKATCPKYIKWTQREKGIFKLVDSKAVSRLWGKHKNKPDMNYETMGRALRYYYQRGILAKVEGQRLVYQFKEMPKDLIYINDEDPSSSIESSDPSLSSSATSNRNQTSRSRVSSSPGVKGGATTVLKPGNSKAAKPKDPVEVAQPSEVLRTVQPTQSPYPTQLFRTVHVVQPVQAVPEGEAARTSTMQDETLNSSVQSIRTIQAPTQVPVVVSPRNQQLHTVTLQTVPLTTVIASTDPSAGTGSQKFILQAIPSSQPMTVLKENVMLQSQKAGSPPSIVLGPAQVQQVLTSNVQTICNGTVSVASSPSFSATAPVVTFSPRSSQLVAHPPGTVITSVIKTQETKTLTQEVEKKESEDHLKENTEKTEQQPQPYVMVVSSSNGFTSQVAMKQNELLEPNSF
# Method in brief: as §1
# [6] = target: T5, EHF (Homo sapiens, UniProt Q9NZC4 1-300); conditions: protein: recombinant; tags: N-terminal GST; dsDNA, one strand shown
# T5 sequence: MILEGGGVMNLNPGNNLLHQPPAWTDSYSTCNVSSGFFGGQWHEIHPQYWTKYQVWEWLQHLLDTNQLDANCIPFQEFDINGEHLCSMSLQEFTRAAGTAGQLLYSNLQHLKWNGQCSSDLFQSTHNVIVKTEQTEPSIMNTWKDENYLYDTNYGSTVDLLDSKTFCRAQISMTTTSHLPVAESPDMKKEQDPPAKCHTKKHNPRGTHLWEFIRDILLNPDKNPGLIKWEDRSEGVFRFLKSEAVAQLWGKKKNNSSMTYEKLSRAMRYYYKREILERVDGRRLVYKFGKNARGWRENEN
# Method in brief: as §1
# [7] = target: SPI1 (Homo sapiens, UniProt P17947 1-270); conditions: protein: recombinant; tags: N-terminal GST; dsDNA, one strand shown
# Method in brief: as §1
# [8] = target: SPIB (Homo sapiens, UniProt Q01892 1-262); conditions: protein: recombinant; tags: N-terminal GST; dsDNA, one strand shown
# Sequence of SPIB (Q01892 whole entry): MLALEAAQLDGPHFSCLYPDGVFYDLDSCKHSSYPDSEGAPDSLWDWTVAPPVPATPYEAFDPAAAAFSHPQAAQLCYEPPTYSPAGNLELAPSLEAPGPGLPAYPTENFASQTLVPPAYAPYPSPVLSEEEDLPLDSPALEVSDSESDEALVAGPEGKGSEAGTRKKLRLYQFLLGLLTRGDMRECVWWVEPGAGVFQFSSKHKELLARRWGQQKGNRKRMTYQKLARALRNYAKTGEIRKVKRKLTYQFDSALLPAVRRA
# Method in brief: as §1
# [9] = target: T6, ELK3 (Homo sapiens, UniProt P41970 1-407); conditions: protein: recombinant; tags: N-terminal GST; dsDNA, one strand shown
# T6 sequence: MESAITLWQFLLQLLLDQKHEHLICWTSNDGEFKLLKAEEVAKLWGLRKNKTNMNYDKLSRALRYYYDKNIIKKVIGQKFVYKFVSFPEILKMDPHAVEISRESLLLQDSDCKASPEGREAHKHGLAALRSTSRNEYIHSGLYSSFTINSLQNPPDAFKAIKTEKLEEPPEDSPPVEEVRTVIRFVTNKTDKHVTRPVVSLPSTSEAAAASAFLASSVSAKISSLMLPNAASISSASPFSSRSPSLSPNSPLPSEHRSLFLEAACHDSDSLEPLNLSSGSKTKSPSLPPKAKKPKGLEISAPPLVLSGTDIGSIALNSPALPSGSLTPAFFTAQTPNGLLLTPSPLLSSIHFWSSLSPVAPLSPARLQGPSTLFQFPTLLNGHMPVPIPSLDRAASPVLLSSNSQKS
# Method in brief: as §1
# [10] = target: T7, FEV (Homo sapiens, UniProt Q99581 1-238); conditions: protein: recombinant; tags: N-terminal GST; dsDNA, one strand shown
# T7 sequence: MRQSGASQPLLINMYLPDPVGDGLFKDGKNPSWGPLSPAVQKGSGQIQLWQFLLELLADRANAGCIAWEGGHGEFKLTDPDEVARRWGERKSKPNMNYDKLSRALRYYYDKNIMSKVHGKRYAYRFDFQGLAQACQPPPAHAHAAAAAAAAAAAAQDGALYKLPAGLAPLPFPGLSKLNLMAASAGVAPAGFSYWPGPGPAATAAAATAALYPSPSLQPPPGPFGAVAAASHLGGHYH
# Method in brief: as §1
# [11] = target: ETV5 (Homo sapiens, UniProt P41161 1-510); conditions: protein: recombinant; tags: N-terminal GST; dsDNA, one strand shown
# Sequence of ETV5 (P41161 whole entry): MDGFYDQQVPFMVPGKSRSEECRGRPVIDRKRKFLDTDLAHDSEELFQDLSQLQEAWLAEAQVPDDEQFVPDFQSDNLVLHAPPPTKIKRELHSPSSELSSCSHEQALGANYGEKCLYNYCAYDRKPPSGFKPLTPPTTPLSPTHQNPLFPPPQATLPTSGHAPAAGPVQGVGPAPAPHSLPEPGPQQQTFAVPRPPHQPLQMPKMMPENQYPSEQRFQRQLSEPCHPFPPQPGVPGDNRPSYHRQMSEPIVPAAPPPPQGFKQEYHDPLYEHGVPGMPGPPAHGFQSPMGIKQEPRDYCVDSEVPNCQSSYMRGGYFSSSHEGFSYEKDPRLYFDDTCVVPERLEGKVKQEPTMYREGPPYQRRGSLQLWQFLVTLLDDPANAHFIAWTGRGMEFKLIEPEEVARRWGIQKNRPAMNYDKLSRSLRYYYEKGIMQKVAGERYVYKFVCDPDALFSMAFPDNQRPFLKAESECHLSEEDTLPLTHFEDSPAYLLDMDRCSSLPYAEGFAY
# Method in brief: as §1
# [12] = target: HSF1 (Homo sapiens, UniProt Q00613 1-529); conditions: protein: recombinant; tags: N-terminal GST; chain copies: 3; dsDNA, one strand shown
# Sequence of HSF1 (Q00613 whole entry): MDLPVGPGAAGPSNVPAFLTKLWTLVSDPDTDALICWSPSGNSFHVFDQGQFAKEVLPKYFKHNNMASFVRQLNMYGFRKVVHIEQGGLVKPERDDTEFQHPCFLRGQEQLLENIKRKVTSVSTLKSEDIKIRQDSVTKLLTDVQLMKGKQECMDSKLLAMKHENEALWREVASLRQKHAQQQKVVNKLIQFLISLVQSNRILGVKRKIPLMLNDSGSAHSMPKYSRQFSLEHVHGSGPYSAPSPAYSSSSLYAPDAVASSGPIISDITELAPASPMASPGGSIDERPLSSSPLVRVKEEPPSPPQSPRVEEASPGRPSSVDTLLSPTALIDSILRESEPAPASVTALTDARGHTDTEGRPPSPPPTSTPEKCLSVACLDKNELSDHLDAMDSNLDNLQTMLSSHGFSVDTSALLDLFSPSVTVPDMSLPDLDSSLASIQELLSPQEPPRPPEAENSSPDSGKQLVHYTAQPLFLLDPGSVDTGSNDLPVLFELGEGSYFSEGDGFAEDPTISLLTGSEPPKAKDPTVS
# Method in brief: as §1
# [13] = target: T8, SPIC (Homo sapiens, UniProt Q8N5J4 1-248); conditions: protein: recombinant; tags: N-terminal GST; dsDNA, one strand shown
# T8 sequence: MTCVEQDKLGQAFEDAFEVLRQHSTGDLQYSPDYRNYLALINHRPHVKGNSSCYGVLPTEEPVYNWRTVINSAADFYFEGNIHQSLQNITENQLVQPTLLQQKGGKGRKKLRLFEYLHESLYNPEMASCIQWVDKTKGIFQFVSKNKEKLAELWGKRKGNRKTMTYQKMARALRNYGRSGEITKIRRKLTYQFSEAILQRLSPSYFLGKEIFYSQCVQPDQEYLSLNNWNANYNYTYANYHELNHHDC
# Method in brief: as §1
# [14] = target: ELF4 (Homo sapiens, UniProt Q99607 1-663); conditions: protein: recombinant; tags: N-terminal GST; dsDNA, one strand shown
# Sequence of ELF4 (Q99607 whole entry): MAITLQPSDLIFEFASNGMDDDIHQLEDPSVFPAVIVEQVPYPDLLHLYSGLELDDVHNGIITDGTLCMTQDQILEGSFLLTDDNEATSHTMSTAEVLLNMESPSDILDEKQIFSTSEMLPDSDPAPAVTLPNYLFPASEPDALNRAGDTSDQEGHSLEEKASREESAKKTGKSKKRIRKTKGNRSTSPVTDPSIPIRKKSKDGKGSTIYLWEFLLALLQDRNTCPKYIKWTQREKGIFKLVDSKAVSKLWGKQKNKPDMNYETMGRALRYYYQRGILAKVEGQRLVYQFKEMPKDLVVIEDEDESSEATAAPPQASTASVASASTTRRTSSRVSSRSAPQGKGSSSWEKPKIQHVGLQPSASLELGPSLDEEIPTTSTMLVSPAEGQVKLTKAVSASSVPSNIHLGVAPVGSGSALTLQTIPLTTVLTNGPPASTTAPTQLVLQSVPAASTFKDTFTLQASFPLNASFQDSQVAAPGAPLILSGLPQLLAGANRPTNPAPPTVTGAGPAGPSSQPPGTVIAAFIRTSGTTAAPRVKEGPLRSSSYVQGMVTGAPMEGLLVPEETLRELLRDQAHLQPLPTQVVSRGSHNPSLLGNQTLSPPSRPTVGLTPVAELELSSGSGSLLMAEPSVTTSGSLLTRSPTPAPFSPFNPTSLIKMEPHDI
# Method in brief: as §1
# [15] = target: T9, ELK4 (Homo sapiens, UniProt P28324-2 1-405); conditions: protein: recombinant; tags: N-terminal GST; dsDNA, one strand shown
# T9 sequence: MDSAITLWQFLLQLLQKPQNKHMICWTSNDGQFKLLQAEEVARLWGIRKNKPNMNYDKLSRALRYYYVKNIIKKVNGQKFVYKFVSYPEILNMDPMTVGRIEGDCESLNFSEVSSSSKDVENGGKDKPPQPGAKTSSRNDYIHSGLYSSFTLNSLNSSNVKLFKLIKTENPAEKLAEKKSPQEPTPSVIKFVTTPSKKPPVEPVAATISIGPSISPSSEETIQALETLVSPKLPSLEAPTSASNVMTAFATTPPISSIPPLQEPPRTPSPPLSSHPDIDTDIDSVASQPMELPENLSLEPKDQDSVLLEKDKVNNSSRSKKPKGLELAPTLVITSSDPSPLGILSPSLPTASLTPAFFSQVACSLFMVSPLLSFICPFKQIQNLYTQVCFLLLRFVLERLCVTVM
# Method in brief: as §1
# [16] = target: T10, ETV2 (Homo sapiens, UniProt O00321 1-342); conditions: protein: recombinant; tags: N-terminal GST; dsDNA, one strand shown
# T10 sequence: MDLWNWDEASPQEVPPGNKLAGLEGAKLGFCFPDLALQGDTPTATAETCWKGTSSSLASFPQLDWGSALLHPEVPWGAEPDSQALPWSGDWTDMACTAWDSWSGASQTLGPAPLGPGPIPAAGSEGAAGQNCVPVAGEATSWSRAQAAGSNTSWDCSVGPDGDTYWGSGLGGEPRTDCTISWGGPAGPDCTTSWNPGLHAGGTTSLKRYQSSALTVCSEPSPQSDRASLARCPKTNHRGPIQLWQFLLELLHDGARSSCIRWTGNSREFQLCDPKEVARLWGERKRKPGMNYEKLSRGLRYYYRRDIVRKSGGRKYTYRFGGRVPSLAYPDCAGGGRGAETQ
# Method in brief: as §1
# [17] = target: T11, ELF3 (Homo sapiens, UniProt P78545 1-371); conditions: protein: recombinant; tags: N-terminal GST; dsDNA, one strand shown
# T11 sequence: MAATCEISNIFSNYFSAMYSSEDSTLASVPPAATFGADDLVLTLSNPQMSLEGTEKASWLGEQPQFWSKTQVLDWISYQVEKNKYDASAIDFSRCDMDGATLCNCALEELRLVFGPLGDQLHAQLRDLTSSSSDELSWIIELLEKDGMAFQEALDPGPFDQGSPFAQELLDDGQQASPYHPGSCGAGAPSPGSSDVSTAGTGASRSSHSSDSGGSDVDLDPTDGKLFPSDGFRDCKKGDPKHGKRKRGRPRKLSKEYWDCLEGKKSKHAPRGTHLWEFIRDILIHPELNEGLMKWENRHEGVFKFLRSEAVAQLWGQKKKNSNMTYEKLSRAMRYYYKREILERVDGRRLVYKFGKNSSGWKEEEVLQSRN
# Method in brief: as §1
# [18] = target: CRX (Homo sapiens, UniProt O43186 1-299); conditions: protein: recombinant; tags: N-terminal GST; dsDNA, one strand shown
# Sequence of CRX (O43186 whole entry): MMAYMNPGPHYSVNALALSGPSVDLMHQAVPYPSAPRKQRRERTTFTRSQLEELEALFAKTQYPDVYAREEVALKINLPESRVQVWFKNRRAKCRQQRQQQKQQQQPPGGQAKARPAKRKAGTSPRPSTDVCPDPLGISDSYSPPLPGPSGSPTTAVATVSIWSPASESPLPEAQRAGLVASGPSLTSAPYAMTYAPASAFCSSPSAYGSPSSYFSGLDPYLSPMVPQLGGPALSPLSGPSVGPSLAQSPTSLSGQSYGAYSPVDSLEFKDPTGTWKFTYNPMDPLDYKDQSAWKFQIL
# Method in brief: as §1
# [19] = target: ETV1 (Homo sapiens, UniProt P50549 1-477); conditions: protein: recombinant; tags: N-terminal GST; dsDNA, one strand shown
# Sequence of ETV1 (P50549 whole entry): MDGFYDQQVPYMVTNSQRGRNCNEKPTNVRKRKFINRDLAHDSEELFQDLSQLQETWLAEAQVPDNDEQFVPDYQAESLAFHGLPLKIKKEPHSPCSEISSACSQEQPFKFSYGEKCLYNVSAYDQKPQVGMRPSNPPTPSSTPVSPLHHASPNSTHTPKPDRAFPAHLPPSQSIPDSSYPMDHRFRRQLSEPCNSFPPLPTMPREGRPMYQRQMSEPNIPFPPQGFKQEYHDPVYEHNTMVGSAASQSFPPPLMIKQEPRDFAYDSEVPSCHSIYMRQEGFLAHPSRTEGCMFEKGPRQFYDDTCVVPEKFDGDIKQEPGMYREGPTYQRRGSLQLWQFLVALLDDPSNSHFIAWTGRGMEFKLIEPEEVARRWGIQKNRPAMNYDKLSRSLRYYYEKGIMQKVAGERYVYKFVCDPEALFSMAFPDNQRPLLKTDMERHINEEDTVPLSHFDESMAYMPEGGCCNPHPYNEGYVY
# Method in brief: as §1
sequence,measurement,setting,value
TGAACT,binding signal,[1],"1.27 fold enrichment (6-mer frequency, TF over GST control)"
same,binding signal,[2],"1.19 fold enrichment (6-mer frequency, TF over GST control)"
same,binding signal,[3],"1.33 fold enrichment (6-mer frequency, TF over GST control)"
same,binding signal,[4],"1.32 fold enrichment (6-mer frequency, TF over GST control)"
same,binding signal,[5],"1.2 fold enrichment (6-mer frequency, TF over GST control)"
same,binding signal,[6],"1.34 fold enrichment (6-mer frequency, TF over GST control)"
same,binding signal,[7],"1.17 fold enrichment (6-mer frequency, TF over GST control)"
same,binding signal,[8],"1.25 fold enrichment (6-mer frequency, TF over GST control)"
same,binding signal,[9],"1.19 fold enrichment (6-mer frequency, TF over GST control)"
same,binding signal,[10],"1.28 fold enrichment (6-mer frequency, TF over GST control)"
same,binding signal,[11],"1.19 fold enrichment (6-mer frequency, TF over GST control)"
same,binding signal,[12],"1.19 fold enrichment (6-mer frequency, TF over GST control)"
same,binding signal,[13],"1.34 fold enrichment (6-mer frequency, TF over GST control)"
same,binding signal,[14],"1.23 fold enrichment (6-mer frequency, TF over GST control)"
same,binding signal,[15],"1.22 fold enrichment (6-mer frequency, TF over GST control)"
same,binding signal,[16],"1.2 fold enrichment (6-mer frequency, TF over GST control)"
same,binding signal,[17],"1.11 fold enrichment (6-mer frequency, TF over GST control)"
same,binding signal,[18],"1.12 fold enrichment (6-mer frequency, TF over GST control)"
same,binding signal,[19],"1.24 fold enrichment (6-mer frequency, TF over GST control)"
